We go through 47 compounds from PubChem BioAssay AID504332 (National Center for Advancing Translational Sciences (NCATS), 2011).

The campaign covered roughly 350,000 compounds. About 31,000 (8.9%) were called active. Inconclusive results (about 15%) are left out. The list comes from a sample in which actives are over-represented; it also holds similar structures and randomly drawn compounds. Values without a mark were called inactive. Calls follow the shape of the dose curve; as a rule, active = well fitted inhibition curve with a large enough effect; inconclusive = small, poorly fitted or top-dose-only effect; inactive = no such curve, though single readings can be large or run the other way.
% is scaled to controls: 0 for no effect and ±100 for the full control effect; potency is read from the fitted curve at half-maximal effect.

Chain of Histone-lysine N-methyltransferase EHMT2 (Homo sapiens) (Q96KQ7 913-1193 limits assumed): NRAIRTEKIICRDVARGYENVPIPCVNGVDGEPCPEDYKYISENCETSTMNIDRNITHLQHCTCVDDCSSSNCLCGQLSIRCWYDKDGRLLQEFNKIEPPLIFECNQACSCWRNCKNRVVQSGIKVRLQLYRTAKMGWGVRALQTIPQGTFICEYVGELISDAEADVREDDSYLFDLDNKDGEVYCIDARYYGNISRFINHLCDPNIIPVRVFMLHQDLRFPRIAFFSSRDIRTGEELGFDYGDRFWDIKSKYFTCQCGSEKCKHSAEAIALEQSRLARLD

In this assay the target is Histone-lysine N-methyltransferase EHMT2 (Homo sapiens) (UniProt Q96KQ7). As to the kind of experiment: qHTS Assay for Inhibitors of Histone Lysine Methyltransferase G9a. Also: nearly all actives have a fitted effect of over 75% in size. Conditions: G9a H3K9 monomethylation, AlphaScreen, 2 h; series mostly up to 59 µM; activity, negative = inhibition: at the top concentration. The method, boiled down:
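Using a bead-based AlphaScreen, monomethylated H3K9 product from 2 h room-temperature reactions (G9a 20 nM, peptide 500 nM, SAM 20 uM) was detected with 0.5 ug/mL rabbit anti-H3K9me1 antibody.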
Take `COc1ccc(C(=O)c2c3ccc([N+](=O)[O-])cc3[n+]([O-])n2CCCN)cc1`: the activity, negative = inhibition was -22.2% [at 2.33 µM].

With `Cc1cc(/C=N/NC(N)=O)c(C)n1C1CCCCC1`, the Potency was 50.1 µM (active).

Consider `COc1ccccc1CCNC(=O)c1cccn1-c1nnc(N2CCCCC2)s1`, for which the “activity, negative = inhibition” value is -7.53%.

In the case of `COc1cc(OC)c(-n2c(C)cc(C=O)c2C)cc1Cl`, the “activity, negative = inhibition” value was -24.2% [at 102 µM].

For `COc1ccccc1N1CCN(CC(=O)NC(=O)NCc2ccco2)CC1`, the “activity, negative = inhibition” value was 6.46% [at 102 µM].

For the compound `O=c1c(-c2cccc(Cl)c2)c[nH]n1-c1ccccc1`, the “activity, negative = inhibition” value was 3.35% [at 2.33 µM].

As for `COCCCn1c(SCC(=O)Nc2oc(C)c3c(C)n[nH]c(=O)c23)nc2sc3c(c2c1=O)CCC3`, the Potency is 6.31 µM (active).

As for `CCN(CC)S(=O)(=O)c1ccc(N2CCOCC2)c(NC(=O)C2COc3ccccc3O2)c1` (configuration not stated), the “activity, negative = inhibition” value was -11.4%.

Consider `CC(C)(C)NC(=O)CSc1nc(-c2ccc(F)cc2)cc(C(F)(F)F)n1`, for which the “activity, negative = inhibition” value is -8.07%.

Regarding `O=C(Nc1ccccc1Cl)N1CCC(CN2CCCCC2)CC1`, the “activity, negative = inhibition” value is -2.61%.

As to `CCS(=O)(=O)c1nc(S(=O)(=O)c2ccc(C)cc2)c(NCc2ccc(Cl)cc2)s1`, the “activity, negative = inhibition” value was -3.64%.

`Cc1sc(C2C(C#N)=C(N)N(c3cccc(Cl)c3)C3=C2C(=O)CCC3)cc1CN1CCOCC1` (configuration not stated): the Potency was 15.8 µM (active).

Turning to `Cn1cc(Cl)c(C(=O)NNC(=S)Nc2cccc(Cl)c2)n1`, the Potency is 15.8 µM (active).

On to `COC(=O)c1c(NC(=O)CCCC(=O)O)sc2c1CCCCC2`, for which the activity, negative = inhibition was 23% [at 12.7 µM].

On to `Cc1nc2sc(C)c(C)n2c(=O)c1S(=O)(=O)NCCc1ccc(Cl)cc1`, for which the “activity, negative = inhibition” value is -7.89%.

On to `COc1cccc(-n2c(=O)c3c(C)c(C(=O)N(C)C)sc3n(Cc3cccc(C)c3)c2=O)c1`, for which the “activity, negative = inhibition” value is 3.74%.

With `CSc1ncc(C(=O)NCc2ccccc2Cl)c(C(F)(F)F)n1`, the “activity, negative = inhibition” value was -9.4%.

`COC(=O)c1nn(-c2cccc(Cl)c2)ccc1=O`: the “activity, negative = inhibition” value was -32% [at 102 µM].

In the case of `Cc1ccc(-c2nn(-c3ccccc3)cc2/C=C2\SC(=S)N(CCCCCC(=O)O)C2=O)o1`, the Potency was 3.98 µM (active).

As to `O=C(CCNC(=O)c1ccc(Cl)cc1)NC1CCCc2ccccc21` (configuration not stated), the “activity, negative = inhibition” value was 15.5% [at 2.33 µM].

Regarding `CN(C)CCn1c2c(c(SCC(=O)NCc3ccccc3)nc1=O)CCC2`, the activity, negative = inhibition was -1.82% [at 102 µM].

`CCN(CC)c1ccc(NC(=O)CN2C(=O)NC3(CCc4ccccc43)C2=O)cc1` (configuration not stated): the “activity, negative = inhibition” value is 79.1% [at 12.7 µM].

With `C#CCOCCOCCOCCNc1nc(N2CCN(C(=O)CCCCCCCCCCNC(=O)[C@H](CCCCN)n3cc(C)nn3)CC2)nc(N2CCN(C(=O)CCCCCCCCCCNC(=O)[C@H](CO)n3cc(CCCSC)nn3)CC2)n1`, the activity, negative = inhibition is -8.81% [at 2.33 µM].

`COc1ccc(S(=O)(=O)NCCSc2nnnn2-c2ccccc2)cc1`: the “activity, negative = inhibition” value is 40.1%.

For `Cc1ccc2nc(N(CCN(C)C)C(=O)C3=COCCO3)sc2c1`, the Potency is 79.4 µM (active).

Turning to `CN1C(=O)CC(c2ccccc2)C1=O` (configuration not stated), the “activity, negative = inhibition” value is 4.29%.

For `O=c1/c(=C/c2ccc(CNS(=O)(=O)c3ccccc3)o2)sc2n1CCN=2`, the Potency was 39.8 µM (active).

With `NC(=O)N/N=C\c1cccs1`, the activity, negative = inhibition was 6.75% [at 102 µM].

For the compound `O=C(CSc1nnc(-c2cccs2)n1-c1ccccc1)NCc1ccco1`, the “activity, negative = inhibition” value is -5.59% [at 12.7 µM].

Consider `O=C(Nc1nc(-c2ccncc2)cs1)C1COc2ccccc2O1` (configuration not stated), for which the Potency is 2.24 µM (active).

As for `COc1ccc(CC(=O)OC(C)C(=O)Nc2ccc(S(N)(=O)=O)cc2)cc1` (configuration not stated), the activity, negative = inhibition was -8.93% [at 2.33 µM].

As for `CCN(CC)S(=O)(=O)c1ccc2c(c1)N(CC(=O)NCc1ccccc1)C(=O)CS2`, the “activity, negative = inhibition” value was 7.17%.

In the case of `S=C(NNC(=S)NC1CC2C=CC1C2)NC1CC2C=CC1C2` (configuration not stated), the Potency is 2 µM (active).

On to `CCC(C)(C)n1nnnc1C(c1ccccc1OC)N1CCSCC1` (configuration not stated), for which the “activity, negative = inhibition” value was -7.71%.

For `CN(C)CCCNC(=O)c1ccc2[nH]c3ccccc3c2c1`, the “activity, negative = inhibition” value is 38.1% [at 0.501 µM].

Turning to `O=C(CNS(=O)(=O)c1cccs1)N1CCN(c2ccccc2Cl)CC1`, the “activity, negative = inhibition” value was 2.71%.

`COC(=O)c1oc2ccc(Br)cc2c1NC(C)=O`: the “activity, negative = inhibition” value is 3.67%.

On to `Cc1ccc2nc(COc3ccccc3NC(=O)Nc3ccc(F)c(Cl)c3)cc(=O)n2c1`, for which the “activity, negative = inhibition” value was 7.81%.

With `O=C(CSc1nc(=O)n2ccccc2n1)Nc1ccc2c(c1)OCCO2`, the activity, negative = inhibition was -11.1% [at 102 µM].

In the case of `COc1ccc(C(=O)N2CCN(c3ncccn3)CC2)cc1S(=O)(=O)N1CCOCC1`, the “activity, negative = inhibition” value is 10.4% [at 12.7 µM].

Regarding `Cn1cc(CNC(=O)c2ccc(OC3CCN(Cc4ccccn4)CC3)cc2)cn1`, the “activity, negative = inhibition” value is 0.355% [at 102 µM].

As for `Cc1ccccc1CSc1nc2c([nH]c3ccccc32)c(=O)n1C`, the “activity, negative = inhibition” value was 9.49%.

In the case of `O=C(COc1ccc(Cl)cc1)NCCS(=O)(=O)N1CCN(c2ccc(F)cc2)CC1`, the activity, negative = inhibition is -10.7% [at 102 µM].

Turning to `COc1ccc(NC(=O)CSc2nc3ccccc3n2CC(=O)N2CCCCC2C)cc1` (configuration not stated), the “activity, negative = inhibition” value is 16.3%.

Turning to `Cc1cccc(N2CCN(C(=O)c3oc(=O)c4ccccc4c3-c3ccccc3)CC2)c1C`, the “activity, negative = inhibition” value was -10.9%.

Consider `COc1ccc(/C=C/C(=O)NC(=S)N2CCCC(C(N)=O)C2)cc1` (configuration not stated), for which the Potency is 79.4 µM (active).

In the case of `CC(NC(=O)c1ccc(S(=O)(=O)Nc2ccccc2)cc1)c1ccc(S(N)(=O)=O)cc1` (configuration not stated), the “activity, negative = inhibition” value is -4.66%.
